Assay outcomes (PubChem)
Most compounds without a hit are left out; they make up all but 21% or so of the library.
Shiga toxin inh: Shiga toxin inhibition; hit rate 9.2% among 290,000; Vero cells, Shiga toxin protein synthesis inhibition reporter; inhibition, % at 38.7 µM; in the data active = inhibition mostly above about 28%, no sharp cut-off; inactive = mostly below about 43%; also: 0% is about no effect
Cycloheximide cs: counter-screen hit for Shiga toxin inhibitors, cycloheximide; cell reporter, cycloheximide protein synthesis inhibition counterscreen; AID 2314; max response, %; hit rate 12% among 300,000; in the data active = max response mostly above about 13%, no sharp cut-off; inactive = mostly below about 14%; also: read at 38.3 µM for the half of the compounds with a filed dose; 0% is about no effect
Pf growth 96h: P. falciparum growth inhibition at 96 hours; Potency, µM (series often up to 28.7 µM), for the others: top-dose activity change, negative = inhibition, usual class: inhibitors; P. falciparum luciferase reporter growth, 96 h; hit rate 6.9% among 320,000; also: potency is read from the fitted curve at half-maximal effect; % is scaled to controls: 0 for no effect and ±100 for the full control effect
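Two parasite generations (96 h, 37 C, 5% CO2) of compound exposure in infected erythrocytes (0.05% parasitemia, 2% hematocrit). Luciferase-reporter P. falciparum; decreased luminescence indicates inhibited growth, aimed at apicoplast-acting delayed death.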
Pf growth 48h: P. falciparum growth inhibition at 48 hours (one generation) | Potency, µM (titrated, usually from 28.7 µM), inactives show at the top dose activity change, negative = inhibition, usual class: inhibitors | P. falciparum luciferase growth in erythrocytes, 48 h | hit rate 5.9% among 310,000 | AID 504832; also: potency is read from the fitted curve at half-maximal effect; % is scaled to controls: 0 for no effect and ±100 for the full control effect
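A one-generation exposure of luciferase-tagged malaria parasites in RPMI 1640/Albumax erythrocyte culture, 37 C and 5% CO2. Inhibition is inferred from decreased luminescence after adding detection reagent.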
The depositor's hits bear a star; ? = inconclusive; . = not tested or not shown; [ ] = another dose, or the depositor's remark. Unless noted, calls follow the shape of the dose curve; as a rule, active = well fitted inhibition curve with a large enough effect; inconclusive = small, poorly fitted or top-dose-only effect, or another doubt; inactive = no such curve, though single readings can be large or run the other way.

SMILES	Shiga toxin inh	Cycloheximide cs	Pf growth 96h	Pf growth 48h
CCOc1cc(C(=S)N2CCOCC2)cc(Br)c1OS(=O)(=O)c1ccccc1	-4.6	-2.2	?	-52.8%
O=C1OC(/C(=C\Nc2ccc(F)cc2F)[N+](=O)[O-])c2ccccc21 (stereo not given)	42.7	10.4	-197.1%	?
Cc1ccc(CN2CCN(Cc3cccn3-c3ccc(Cl)cn3)CC2CCO)o1 (stereo not given)	0.9	-2.1	11.7µM*	?
CCCc1cc2c(=O)c(-c3ccccn3)c(C)oc2cc1O	38.9	11.3	9.28µM*	?
COC(=O)CN(C(=S)Nc1ccccc1)C1CC(=O)N(c2ccc(OC)cc2)C1=O (stereo not given)	-13.8	11.8	33.6%	1.2%
O=C(Nc1ccc(Cl)c(Cl)c1)Oc1ccc(NC(=O)c2ccco2)cc1	23.0	22.0*	?	.
Cc1cc(F)ccc1NC(=O)C1CSC2(C)CCC(=O)N12 (stereo not given)	.	.	5.3%	7.0%
Oc1ccccc1C1=NN(c2ccccc2)C(c2ccc(F)cc2)C1 (stereo not given)	1.6	6.3	10.4µM*	?
Cc1cc(C)cc(NC(=O)CN2C(=O)COc3ccc(S(=O)(=O)N4CCCC4)cc32)c1	4.0	0.7	?	0.2%
COc1ccccc1NC(=O)CSCc1cc(=O)n2ccsc2n1	4.3	-3.8	-10.4%	4.9%
O=C(Nc1nccs1)c1ccc(Br)cc1	132.8*	27.0*	0.0%	0.0%
CCc1cccc(NC(=O)Cn2cccc2)c1	15.9	15.4	4.65µM*	72.1%
Cc1ccc2oc(=O)c3cnn(CC(=O)NC4CCN(Cc5ccccc5)CC4)c3c2c1	-12.9	-4.9	2.33µM*	.
O=[N+]([O-])c1ccc(CSC2=NCCN2)cc1	.	2.4	11.9%	30.4%
O=C(CSc1ncccn1)N/N=C/c1cccc(OC2CSC2)c1	-5.8	12.7	11.7µM*	4.6%
COc1ccccc1C(=O)Nc1cccc(NC(=O)c2ccccc2C)c1	5.9	2.8	-23.5%	-30.9%
CC(Sc1nnc(C(C)Oc2ccccc2F)o1)C(=O)NCc1ccc2c(c1)OCO2 (stereo not given)	.	.	-19.5%	-25.8%
CC1CCN(Cc2nnnn2CCCC(=O)N(C)C2CCOC2)CC1 (stereo not given)	-3.6	-3.1	32.3%	12.4%
Cc1ccccc1OCC(=O)Nc1ccccc1C(=O)N1CCCCC1	-3.8	15.8	10.4µM*	6.5%
O=[N+]([O-])c1cccc(-c2cc3cccc[n+]3cc2-c2cccc([N+](=O)[O-])c2)c1	-7.6	-2.9	0.165µM*	0.522µM*
CCc1ccc(NC(=O)CSc2ccc(-c3ccccn3)nn2)cc1	2.9	7.3	?	-25.7%
COc1cccc(C2=NN(C(=O)c3ccco3)C(O)(C(F)(F)F)C2)c1 (stereo not given)	4.4	22.1	-22.0%	4.15µM*
c1ccc2nc3c(nc2c1)[nH]c1ccccc13	103.5*	63.7*	2.2%	.
CCCCC1=CC2=C(c3ccco3)C(=O)C(C)(OC(=O)c3ccc(OC)cc3)C(=O)C2=CN1c1ccccc1 (stereo not given)	11.4	-5.3	15.9%	?
CC(=O)NC(Cc1ccccc1C)C(=O)NC1CCN(c2ncccc2[N+](=O)[O-])CC1 (stereo not given)	-15.5	-1.1	?	-18.1%
SMILES	Shiga toxin inh	Cycloheximide cs	Pf growth 96h	Pf growth 48h
CC(C)c1cccc(C(C)C)c1NC(=O)COC(=O)C1=COCCO1	17.1	-0.9	-8.9%	3.3%
CC(C)C(=O)N1CCN(c2ccc(NC(=O)c3ccco3)cc2Cl)CC1	21.4	18.3	?	9.28µM*
CN1CCC(N(C)C(=O)/C=C/c2cn(-c3ccccc3)nc2-c2cccs2)CC1	-22.4	2.7	?	5.86µM*
CN(C)CC#Cc1cncc(C(=O)NNC(=O)Nc2ccc(Cl)cc2)c1	-3.3	-2.1	18.6%	27.1%
Cc1ccc(-n2nc3c(=O)n(CC(=O)NCc4ccc(C)o4)nc(C)c3c2C)cc1	-13.4	-4.8	?	15.0%
CCCCc1ncc(CN2CCCC(C(=O)c3ccc(SC)cc3)C2)[nH]1 (stereo not given)	-13.8	-5.4	24.6%[5.75 µM]	9.28µM*
Cc1c(Cl)cccc1NC(=S)NCCc1ccc(S(N)(=O)=O)cc1	-9.7	-3.9	10.4µM*	-13.2%
COc1ccccc1-n1c(-c2ccc(C)cc2)nc2ccccc2c1=O	47.6*	28.5*	-27.5%	?
CCC(O)(C(=O)Nc1ccccc1C(F)(F)F)c1ccccc1OC (stereo not given)	.	.	-32.7%	?
CC(C)CN1C=C2C(=O)C(C)(OC(=O)C3CCCC3)C(=O)C=C2C=C1c1ccsc1 (stereo not given)	-7.3	-1.6	10.4µM*	?
COc1cc(CN(C)c2ccc(S(=O)(=O)N3CCCC3)cn2)ccc1OC(F)F	.	.	?	14.7µM*
COc1cccc(NC(=O)c2nn(C)c(C(=O)Nc3cccc(OC)c3)c2[N+](=O)[O-])c1	17.6	-2.0	6.57µM*	33.5%
COCCNC(=S)N1CCC(C(=O)c2ccc3c(c2)OCCO3)CC1	74.2	45.7*	-14.9%	53.9%
COc1ccc(C(=O)N2CCCCCC2)cc1S(=O)(=O)N1CCOCC1	2.9	-2.0	-12.4%	5.7%
CCc1cccc(NC(=O)Cc2ccc(OC)c(OC)c2)c1	-3.6	-2.2	0.3%	-9.3%
O=S(=O)(c1ccccc1)N1CCN(C(=S)Nc2ccccc2Cl)CC1	-8.4	6.4	?	?
O=C(N/N=C/c1cn(-c2ccccc2)nc1-c1ccc(F)cc1)c1ccc(Br)o1	33.2	7.1	?	8.28µM*
CNC(=S)N(Cc1ccc(OC)cc1)C1CC(=O)N(c2ccc(C(=O)OC)cc2)C1=O (stereo not given)	-5.2	-1.5	5.86µM*	?
CCCc1cnc(NCCNCC(O)COc2ccc(Cl)c(Cl)c2)nc1 (stereo not given)	-2.1	-2.9	11.7µM*	?
Cc1ccccc1C1C(C#N)=C2N=C(N)c3c(sc4c3CCCCC4)N2C2=C1C(=O)CCC2 (stereo not given)	-22.6	-0.9	2.62µM*	1.85µM*
Cc1cc2c(=O)n(Cc3ccco3)c(SCC(=O)c3ccc(Cl)s3)nc2s1	29.2	16.3*	201.6%	5.86µM*
COc1ccc(C(=O)NCc2cccnc2)cc1S(=O)(=O)N1CCOCC1	0.5	-1.1	.	3.9%
C/C(CC(=O)Nc1ccc(C)c(Cl)c1)=N\NC(=O)Cc1ccccc1	-7.1	8.3	4.7%	-5.7%
CS(=O)(=O)N1Cc2ccccc2CC1C(=O)Nc1ccccc1C(N)=O (stereo not given)	46.7	9.9	-9.8%	23.9%
COc1cc(SC)ccc1C(=O)NCCNC(=O)c1nonc1N	-3.2	-11.0	25.4%	3.2%
CCOC(=O)/C(=N\Nc1ncnc2ccccc12)c1ccc(C)cc1	23.0	18.0*	407.5%	170.1%
CCCCOc1ccc(CN2CCCCC2)cc1	44.8*	17.3*	-17.9%	18.0%
O=C(CCc1nc2ccccc2c(=O)[nH]1)Nc1ccc(N2CCCCC2)cc1	-7.9	4.6	-1.3%	52.2%
CCO[C@@H]1OC(C(=O)N2CCCCCCC2)=C[C@H](c2ccc3c(c2)OCO3)[C@H]1CCCO	5.1	4.6	?	?
CC1=C(C(=O)Nc2cccc(C(=O)N3CCN(c4cccc(C(F)(F)F)c4)CC3)c2)SCCO1	-11.0	-2.2	?	?
